Data on 102 compounds can be found in ChEMBL document CHEMBL3988442, “University of Dundee, Small-Polar-MMV Screening Library” (2021).

Molecules are shown by their SMILES. In all, about 48,000 compounds went through this assay and about 13,000 (27%) showed an effect of 50% or more. Some of the results follow.

The assay deals with Wolbachia pipientis. The assay is described as follows: Anti-Wolbachia Cell-Based Screen. It is filed as functional. Particulars: 5 µM. On the set-up: scale not given: in the data most compounds retested in dose-response had high values.
Consider `Cc1cccc(C(=O)N2CCC3(CC2)CC(c2ccccc2)C(=O)N3)c1` (configuration not stated), for which the “Percent Effect” value turned out to be -4.545%.
In the case of `COc1ccccc1CN(C)c1nc2c(cnn2C)c(=O)[nH]1` it was -4.184%.
Consider `CCS(=O)(=O)N1CC[C@H]2O[C@H](c3nnc(C)o3)CC[C@H]21`, for which the “Percent Effect” value is -2.674%.
In the case of `Clc1ccc(CN2CCN(Cn3nccc3-c3cccnc3)CC2)s1` it was 6.087%; in that of `CC1CN(C(=O)c2cc[nH]c(=O)c2)c2ccccc21` (configuration not stated), 6.091%; in that of `O=C1CN(CC2CC2)Cc2nc(NCCc3ccccn3)sc21`, 91.68%.
For the compound `Cn1ncc(N2CCC(CNC(=O)[C@@H](N)c3ccccc3)CC2)cc1=O`, the “Percent Effect” value is -13.88%.
Take `O=C(NC1(C(=O)O)CCCC1)C1Cc2cc(F)ccc2O1` (configuration not stated): the “Percent Effect” value was found to be -1.866%.
The value for `CCc1ncc(C(=O)NCCN2CCNC2=O)cn1` was 99.04%; that for `Cc1cccc(CN(C(=O)CS(C)(=O)=O)C(C)C)c1` was -6.499%; that for `CC(C(=O)N(Cc1ccccc1)CC(F)(F)F)S(C)(=O)=O` (configuration not stated) was 3.578%.
The value for `CCN(CC)C1CCN(C(=O)Nc2cc(F)c(OC)c(F)c2)C1` (configuration not stated) was -0.1207%; that for `Cc1cc(NC(=O)CN2CCCC2c2noc(C3CC3)n2)on1` (configuration not stated) was 2.122%; that for `Cc1cccc(CN2CCCC(c3nccs3)C2)n1` (configuration not stated) was 160.1%.
The value for `Cn1ncc(N2CCOC(CCNC(=O)NC(C)(C)C)C2)cc1=O` (configuration not stated) was 101.8%; that for `CCCNC(=O)Cn1nc(C(C)C)c2cnn(C(C)(C)C)c2c1=O` was 13.78%; that for `CCOc1ccc(C#N)cc1NC(=O)N1CCCC(NC(=O)CC)C1` (configuration not stated) was -6.604%.
As to `CC(C)c1nccn1-c1nccnc1C1CCCN1Cc1ccccc1` (configuration not stated), the “Percent Effect” value amounted to 124.1%.
The value for `Cc1ccc(CN2CCN(Cc3ccc4nonc4c3)CC2=O)cc1` was -11.42%; that for `CCc1nccc(CN2CCC(CNC(=O)c3occc3C)C2)n1` (configuration not stated) was -2.673%.
In the case of `NC(=O)Cc1csc(NC(=O)C2CSCCC(=O)N2)n1` (configuration not stated) it was 2.989%; in that of `CC1=Nc2c(c(=O)[nH]n2C(C)C)C(c2ccc(F)c(F)c2)S1` (configuration not stated), 0.5897%.
The value for `CCOC(=O)N1CCC(NCC2CCN(c3cnn(C)c(=O)c3)C2)CC1` (configuration not stated) was -6.682%.
For `COc1ccccc1N1CCC(N2CCOC(C(F)(F)F)C2)CC1` (configuration not stated), the “Percent Effect” value was determined as 10.11%.
In the case of `Cc1ccc(C(=O)N2CCC3(CC2)c2ccccc2[C@@H](N)[C@@H]3O)cc1F` it was -5.913%; in that of `Cc1nc(CN2C[C@@H]3COC[C@]3(COCC(=O)N(C)C)C2)cs1.O=C(O)C(F)(F)F`, 99.96%.
In the case of `Cc1ncsc1C(=O)OCCN1CCCc2ccccc21` it was 101.6%; in that of `CC(C)=CCN1CC2(CCN(Cc3cccc(C#N)c3)CC2)CC1=O`, 0.9714%; in that of `Cc1ccc(NC(=O)c2ccc(CC3CC(=O)NC3=O)cc2)cc1O` (configuration not stated), -14.91%.
In the case of `Cc1cc(C)c(C(=O)NC2CCCc3nc(N(C)C)ncc32)cc1C` (configuration not stated), the “Percent Effect” value is on record as -4.078%.
Regarding `CNC(=O)[C@H]1C[C@@H]2CN(Cc3ccccc3)C[C@H]1O2.O=C(O)C(F)(F)F`, the “Percent Effect” value is 106.1%.
The value for `CN(C)[C@H]1CCCCN(Cc2cnc(NCc3ccccc3)nc2)C1` was -3.217%; that for `CCN(C)c1ccc(C(=O)NCCCc2ccccn2)cn1` was 1.401%; that for `O=C1N[C@@H]2CCN(C(=O)c3ccccc3)[C@@H]2C(=O)N1c1ccc(F)cc1` was 9.769%.
For the compound `c1ccc2sc(N3CCCC(Cn4cncn4)C3)nc2c1` (configuration not stated), the “Percent Effect” value is 2.326%.
For the compound `COc1cccc(CNC(=O)CC2CSc3nc(C)c(C)c(=O)n32)c1` (configuration not stated), the “Percent Effect” value turned out to be 131.7%.
For `O=C(c1ccncc1)N1CCC(Oc2cccc(C(F)(F)F)c2)CC1`, the “Percent Effect” value stood at -12.2%.
`CCc1csc(C2CCCN(C(=O)c3ccc(=O)n(CC)n3)C2)n1` (configuration not stated): the “Percent Effect” value came to 101.1%.
In the case of `OC1CCN(C2CCN(Cc3cccc(Cn4cccn4)c3)CC2)CC1` it was 19.22%; in that of `Cc1cnc(C(=O)N2Cc3ncn(C)c3C(COCC(C)C)C2)cn1.O=C(O)C(F)(F)F` (configuration not stated), 101.6%; in that of `Cc1ncnc2c1CCN(C(=O)c1cccnc1)CC2`, -9.06%.
In the case of `Cc1ccccc1CNC(=O)Cc1c(C)nc2cc(=O)[nH]n2c1C` it was 1.807%; in that of `CC(=O)NCC(=O)N1Cc2nccn2CC(CN(C)C(C)C)C1.O=C(O)C(F)(F)F` (configuration not stated), -7.594%.
Take `COCCC(=O)N1CCC(c2ccc3c(NC(C)C)n[nH]c3n2)C1` (configuration not stated): the “Percent Effect” value amounted to 74.92%.
For the compound `CN1CCC(c2cccc(Cc3ccc(F)cc3)n2)CC1`, the “Percent Effect” value is listed as -5.274%.
In the case of `CNC(=O)C1CCN(CC(=O)Nc2cc(C(C)C)no2)CC1` it was 108.1%; in that of `Cc1cc(N2CCCC(OC(=O)CCc3cnn(C)c3)C2)nc(C)n1` (configuration not stated), 0.03167%; in that of `CNC(=O)NCC(=O)Nc1ccccc1N1CCc2ccccc21`, -5.269%.
In the case of `CCn1cc(S(=O)(=O)N2CCCSc3ccccc32)cn1` it was -3.262%; in that of `CC(C)(C)OC(=O)NCC1CCCCN1Cc1ccccn1` (configuration not stated), 1.475%.
As to `Cc1ccc(CN2CCC3(CC2)CC(CC(=O)NC(C)C)CO3)s1.O=C(O)C(F)(F)F` (configuration not stated), the “Percent Effect” value came out at 100.2%.
`Cc1ccc(-c2nc(CN3CCN(S(=O)(=O)N(C)C)CC3)cs2)o1`: the “Percent Effect” value is 2.093%.
In the case of `CN(CC1(CO)CCCC1)c1nc2c(c(=O)[nH]1)Cc1ccccc1OC2` it was 6.752%; in that of `C[C@@H]1CN(C(=O)c2cnc(C3CC3)nc2)CC[C@@]1(O)C1CCOCC1`, -14.06%; in that of `CCCS(=O)(=O)N1CC(=O)N(Cc2ccccc2OC)CC(O)C1` (configuration not stated), 89.31%.
In the case of `CN(C)c1ccc(C2CCN(c3cnccn3)CC2)nc1` it was 110.3%; in that of `CCOc1cccc(CNC(=O)NC2CC=CC2)c1OC(F)F`, 3.017%; in that of `CCC(=O)N1CCCC(c2nc(-c3cccnn3)no2)C1` (configuration not stated), -10.18%.
In the case of `CCc1c(C(=O)NCC2CCS(=O)(=O)C2)cnn1-c1ccc(C)cc1` (configuration not stated) it was 0.07541%.
Consider `O=C(C1CC=CC1)N1C[C@H]2CN(Cc3ccncc3)C(=O)[C@H]2C1.O=C(O)C(F)(F)F`, for which the “Percent Effect” value is listed as 103%.
As for `Cc1ccc(CN2CCCC3(CCC(=O)N3)CC2)s1.O=C(O)C(F)(F)F` (configuration not stated), the “Percent Effect” value is 3.95%.
The value for `COc1ccc2c(c1)OCC(Cc1ccnc(N)n1)C2` (configuration not stated) was -14.38%; that for `CCNC(=O)N1CCCC(C(=O)c2cccc(OC(C)C)c2)C1` (configuration not stated) was 17.22%.
The value for `Cc1ccc(CN2CCC3(CC2)CN(c2ccccc2)C(=O)CO3)o1.O=C(O)C(F)(F)F` was 119.8%.
In the case of `CN(Cc1noc(C2CC2)n1)C1CCN(CC(=O)N2CCOCC2)C1` (configuration not stated) it was 87.19%; in that of `CN(C1CCN(c2ccccn2)CC1)S(=O)(=O)N1CCOCC1`, 4.035%; in that of `CC(C)NC(=O)C1CCC2(CCN(Cc3cnn(C)c3)CC2)CO1.O=C(O)C(F)(F)F` (configuration not stated), -4.372%.
`Cc1cnn(CCNCc2ccccc2OCc2cccnc2)c1`: the “Percent Effect” value was -3.699%.
The value for `Cc1noc(C(C)C)c1C(=O)NCC(c1ccsc1)N(C)C` (configuration not stated) was -2.505%.
`O=C(c1coc(COc2cccc3cnccc23)n1)N1CCSCC1`: the “Percent Effect” value is listed as -33.47%.
The value for `O=C(N1CCCC1)N1C[C@@H]2CN(Cc3ccoc3)CCO[C@@H]2C1` was 26.69%.
In the case of `Cc1c[nH]c(CN(C)C(=O)c2cccc(CCC(C)(C)O)c2)n1` it was -0.9219%; in that of `Cc1nc(CN2CCC(CNC(=O)C3CCOC3)CC2)oc1C` (configuration not stated), -1.518%.
The value for `COc1ccc(NC(=O)N2CCN(c3ncccn3)CC2)cn1` was 4.438%; that for `C[C@H]1CN(C(=O)c2ccoc2)C[C@@]12CCN(CCN(C)C)C2=O.O=C(O)C(F)(F)F` was 113.7%; that for `O=C(O)C(F)(F)F.O=C(c1ccncc1)N1CCC2(CCCN(c3ncc(F)cn3)C2)C1` (configuration not stated) was 105.7%.
As for `CNc1nc(C)c(C(=O)N2CCC(C(O)Cc3ccccc3)CC2)s1` (configuration not stated), the “Percent Effect” value was 102.6%.
In the case of `Cc1cc(CNCC2CCCN(C(=O)OC(C)(C)C)C2)no1` (configuration not stated) it was -1.865%.
In the case of `CN(Cc1cnn(C)c1)C(=O)c1ccc(=O)n(Cc2ccccc2)n1` it was 97%; in that of `O=C(Cn1ccc2ccccc21)NCc1cc(N2CCOCC2)ncn1`, -2.844%; in that of `c1ccc2sc(CN3CCCC3c3noc(C4CC4)n3)nc2c1` (configuration not stated), 1.502%.
In the case of `Cc1ccc(-c2cnnc(NCC3CCOCC3)n2)o1`, the “Percent Effect” value was -4.072%.
For `O=C(Cc1cccs1)N1CCOC(c2cccc(O)c2)C1` (configuration not stated), the “Percent Effect” value was -7.888%.
The value for `COc1cc(CNC(C)c2nnc3n2CCC3)cc(OC)c1` (configuration not stated) was 10.34%.
The value for `CC(C)(C)c1cc(NC(=O)CN2CCCCC2Cn2cncn2)on1` (configuration not stated) was -6.385%.
`CC(C)c1cc(N2CCC(CCC(=O)NC3CC3)CC2)n2nccc2n1`: the “Percent Effect” value is 7.052%.
In the case of `O=C(Cc1ccccn1)N1CCC2(CC1)CN(c1ncccn1)CCO2.O=C(O)C(F)(F)F.O=C(O)C(F)(F)F` it was 8.931%.
In the case of `Cc1nn(C)cc1-c1cncn1CCN(C)C1CCCC1.Cl` it was 82.1%.
Regarding `CCc1cnc2c(c1Nc1ccc3c(c1)OCO3)c(=O)n(C)c(=O)n2C`, the “Percent Effect” value came to 105.3%.
In the case of `CS(=O)(=O)N1CC[C@@H](CC(=O)O)[C@@H](CC2=NCCc3cc(F)ccc32)C1` it was -4.983%; in that of `N#CCCN1CC(O)CN(C(=O)c2cccc(C(F)(F)F)c2)CC1=O` (configuration not stated), 98.63%; in that of `Cn1cc(C(=O)N2CCCCC2CCc2ccccc2)cn1` (configuration not stated), -0.576%.
In the case of `COCc1nc2cc(NCc3cc[nH]n3)ccc2o1` it was -2.175%; in that of `Cc1nc(NC(=O)c2cccnc2N2CCOCC2)sc1C`, -47.07%; in that of `CN1CCN(C(=O)c2cnc3c(cnn3C3CCCC3)c2)CC1`, 4.55%.
Turning to `Cc1cccc2cc(C(=O)N3CCN(S(=O)(=O)N(C)C)CC3)n(C)c12`, the “Percent Effect” value is on record as -7.336%.
As for `CCN1CCN(CC(O)c2cc(Cl)ccc2Cl)CC1` (configuration not stated), the “Percent Effect” value is recorded as -3.784%.
In the case of `O=C1CN(Cc2nnc(-c3ccc(Br)cc3)o2)CCN1` it was -13.92%.
The value for `COCCNC(=O)Nc1ccc(CN2CCOC2=O)cc1` was -11.28%; that for `O=C(NCc1nc(C2CC2)no1)N1CCOC(c2cccc(F)c2)C1` (configuration not stated) was -4.4%; that for `Cc1ccc(S(=O)(=O)NCCNC(=O)c2ccoc2)cc1C` was 3.538%.
As for `Cc1ncc(C(=O)NC2CCc3nccn3C2)c(C(C)C)n1` (configuration not stated), the “Percent Effect” value was found to be 126.1%.
